This passage reports Potency and viability results from PubChem BioAssay (NCATS).

Molecules are shown by their SMILES. Inconclusive results are not listed. Unmarked numbers belong to inactive results. Calls of active or inactive are those of the source. The call rests on the fitted dose curve; in most records, active means well fitted cell-killing curve with a large enough effect; inconclusive means small, poorly fitted or top-dose-only effect, or effect the other way; inactive means no such curve, though single readings can be large or run the other way.

A short description of test [1]: Quantitative High-Throughput drug screen in 47 multiple myeloma cell lines against the NCATS MIPE library collection: SKMM1_PLB cell viability assay (AID 1919863). Further: nearly all actives have a fitted effect of over 35% in size. The conditions noted are these: SKMM1 myeloma viability, CellTiter-Glo ATP, 48 h; viability: active compounds read low. In short, it runs like this:
(§1)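 MIPE 4.0 approved/investigational drugs; 500 cells/well; 48 h 37 °C humidified 5% CO2; CTG luminescence readout; DMSO = 100%, media = 0% viability.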
On the technique in general: Cellular ATP, detected with luciferase, serves as a proxy for viable cell number.

The nature of test [2]: Quantitative High-Throughput drug screen in 47 multiple myeloma cell lines against the NCATS MIPE library collection: U266_ATCC cell viability assay (AID 1919864). Further: nearly all actives have a fitted effect of over 35% in size. Summed up:
as §1

Test [3] in a line: Quantitative High-Throughput drug screen in 47 multiple myeloma cell lines against the NCATS MIPE library collection: XG6_PLB cell viability assay (AID 1919865). Further: nearly all actives have a fitted effect of over 40% in size. Summed up:
as §1

A short description of test [4]: Quantitative High-Throughput drug screen in 47 multiple myeloma cell lines against the NCATS MIPE library collection: XG1_PLB cell viability assay (AID 1919866). Further: nearly all actives have a fitted effect of over 35% in size. Summed up:
as §1

Test [5] is described as follows: Quantitative High-Throughput drug screen in 47 multiple myeloma cell lines against the NCATS MIPE library collection: PE2_PLB cell viability assay (AID 1919869). Further: nearly all actives have a fitted effect of over 35% in size. Summed up: as §1
Test [6] can be described thus: Quantitative High-Throughput drug screen in 47 multiple myeloma cell lines against the NCATS MIPE library collection: PCM6_Riken cell viability assay (AID 1919870). Further: nearly all actives have a fitted effect of over 30% in size. Summed up: as §1
The nature of test [7]: Quantitative High-Throughput drug screen in 47 multiple myeloma cell lines against the NCATS MIPE library collection: OPM2_DSMZ cell viability assay (AID 1919872). Further: nearly all actives have a fitted effect of over 30% in size. Summed up:
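We plated 500 myeloma cells per well, pinned in MIPE 4.0 compounds, and incubated for 48 hours at 37C. ATP was then quantified with CellTiter-Glo, with DMSO and media-only wells defining 100% and 0%.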

Test [8] is described as follows: Quantitative High-Throughput drug screen in 47 multiple myeloma cell lines against the NCATS MIPE library collection: KMS11_JCRBsus cell viability assay (AID 1919873). Further: nearly all actives have a fitted effect of over 50% in size. In short, it runs like this: as §1
Test [9] can be described thus: Quantitative High-Throughput drug screen in 47 multiple myeloma cell lines against the NCATS MIPE library collection: RPMI8226_ATCC cell viability assay (AID 1919871). Further: nearly all actives have a fitted effect of over 30% in size. In short, it runs like this:
as §1

A short description of test [10]: Quantitative High-Throughput drug screen in 47 multiple myeloma cell lines against the NCATS MIPE library collection: KMS28BM_JCRB cell viability assay (AID 1919874). Further: nearly all actives have a fitted effect of over 35% in size. Summed up: as §1
Test [11] is described as follows: Quantitative High-Throughput drug screen in 47 multiple myeloma cell lines against the NCATS MIPE library collection: VP6_DJ cell viability assay (AID 1919867). Further: nearly all actives have a fitted effect of over 40% in size. In short, it runs like this: as §1
Test [12] can be described thus: Quantitative High-Throughput drug screen in 47 multiple myeloma cell lines against the NCATS MIPE library collection: UTMC2_PLB cell viability assay (AID 1919868). Further: nearly all actives have a fitted effect of over 55% in size. The conditions noted are these: CellTiter-Glo ATP luminescence, 48 h; viability (% of DMSO control): at 45.8 µM (top of the series). In short, it runs like this:
as §1
Potency means the concentration at half of the fitted maximal effect.

Consider `Nc1ncnc2c1ncn2[C@@H]1O[C@H](CO)C[C@@H]1O`, for which the Potency in test [1] is 18.7 µM (active); in [2], 26.4 µM (active); in [8], 37.2 µM (active). In addition, the Potency entry in test [3], in test [4], in [5], in test [6] and in test [7] was “inactive” each time.
As a reminder, the viability is a read-out of living cells in per cent, often relative to untreated cells. As for `NC1CCC(Nc2nc(Nc3ccc(C(=O)N4CCCCC4)cc3)c3ncn(-c4cccc(F)c4)c3n2)CC1` (stereo unspecified), the viability in [1] was 125%. Besides, the Potency entry in test [2], in test [3], in test [4], in test [5], in test [9] and in test [7] was “inactive” in each case. In addition, the Potency entry in test [8] and in test [10] was “inactive” each time.
Consider `O=c1cc(N2CCOCC2)oc2c(-c3cccc4c3sc3ccccc34)cccc12`, for which the Potency in test [1] is 11.8 µM (active); in test [3] it was 5.9 µM (active); in [11], 3.72 µM (active); in [12] it was 5.9 µM (active); in test [5], 9.35 µM (active); in [6], 8.33 µM (active). Further, the Potency in [10] was 3.72 µM (active). Moreover, in test [2], the Potency result is “inactive”.
Regarding `Cc1c(O)cccc1C(=O)N[C@@H](CSc1ccccc1)[C@H](O)CN1C[C@H]2CCCC[C@@H]2C[C@@H]1C(=O)NC(C)(C)C`, the Potency in test [1] is 20.9 µM (active); in [2] it was 18.7 µM (active); in test [3], 29.6 µM (active); in [4], 23.5 µM (active); in [12], 23.5 µM (active); in [5], 26.4 µM (active). In addition, the Potency in [6] was 18.7 µM (active); in test [9] it was 18.7 µM (active); in [7], 26.4 µM (active); in [8], 18.7 µM (active); in [10], 20.9 µM (active).
As to `Cc1ccc(C(=O)Nc2cccc(C(F)(F)F)c2)cc1Nc1nc(-c2cccnc2)nc2c1cnn2C`, the Potency in [1] was 14.8 µM (active); in [2], 8.33 µM (active); in [3] it was 4.69 µM (active); in test [4] it was 10.5 µM (active); in [12] it was 11.8 µM (active); in [5], 9.35 µM (active). The Potency was 20.9 µM (active) in test [6], 18.7 µM (active) in [9] and 16.6 µM (active) in test [7].
As for `O=C(O)c1ccc(-c2cc3cccnc3c(-c3ccc4nonc4c3)n2)cc1`, the Potency in [1] is 20.9 µM (active); in [2], 20.9 µM (active); in [3], 20.9 µM (active); in test [4] it was 20.9 µM (active); in [11], 20.9 µM (active); in test [6] it was 29.6 µM (active). In addition, the Potency in test [8] and in test [10] was 26.4 µM (active) throughout.
For `Cc1nnc(C(C)C)n1C1C[C@H]2CC[C@@H](C1)N2CC[C@H](NC(=O)C1CCC(F)(F)CC1)c1ccccc1` (stereo partly specified), the viability in [1] is 147%. The Potency in test [2] is 11.8 µM (active); in test [3], 4.69 µM (active); in [11], 23.5 µM (active). For the same compound, the Potency entry in test [12], in test [9], in test [7], in test [8] and in [10] was “inactive” throughout.
In the case of `CC(=O)Nc1ccc([C@H](C)C(=O)Nc2ncc(C(C)C)s2)cc1`, the Potency in test [1] is 8.33 µM (active); in test [2] it was 4.69 µM (active); in [3], 0.0935 µM (active); in [11], 1.66 µM (active); in test [12], 3.72 µM (active); in test [5], 2.35 µM (active). The Potency in test [6] is 1.48 µM (active); in test [9], 2.64 µM (active); in test [7], 8.33 µM (active); in test [8], 2.35 µM (active).
Regarding `COc1cc2nc(-c3ccc(N4CCN(C)CC4)cc3)nc(NCCN3CCOCC3)c2cc1OC`, the Potency in [1] was 0.132 µM (active); in test [2], 0.0209 µM (active); in test [3], 0.166 µM (active); in test [4] it was 0.0372 µM (active); in [12], 0.935 µM (active); in test [5] it was 0.148 µM (active). For the same compound, the Potency in [6] is 0.166 µM (active); in [9], 0.0833 µM (active); in test [7] it was 3.32 µM (active); in test [8] it was 0.0935 µM (active); in [10], 0.105 µM (active).
With `C=C1C(=O)[C@@]23C(CC[C@@H]1[C@H]2O)[C@@]12CO[C@]3(O)[C@@H](O)[C@@H]1C(C)(C)CC[C@@H]2O` (stereo partly specified), the Potency in [1] is 13.2 µM (active); in [2], 8.33 µM (active); in test [3], 1.48 µM (active); in test [4] it was 2.96 µM (active); in test [11], 2.96 µM (active); in [12] it was 8.33 µM (active). Besides, the Potency is 1.18 µM (active) in [5]; 1.66 µM (active) in test [6]; 11.8 µM (active) in test [9]; 7.43 µM (active) in test [7]; 2.96 µM (active) in test [8]; 2.35 µM (active) in test [10].
`O=C(Nc1ccccc1-c1cn2c(CN3CCNCC3)csc2n1)c1cnc2ccccc2n1`: the Potency is 4.69 µM (active) in test [1]; 11.8 µM (active) in test [2]; 9.35 µM (active) in test [3]; 7.43 µM (active) in [4]; 9.35 µM (active) in test [11]; 8.33 µM (active) in [5]. For the same compound, the Potency is 10.5 µM (active) in test [6], 20.9 µM (active) in [9], 23.5 µM (active) in test [7] and 8.33 µM (active) in [8].
In the case of `O=c1[nH]cnc2c1ncn2[C@H]1CC[C@@H](CO)O1`, the viability in [1] is 151%. The Potency result in test [2], in [3], in test [4], in [5], in test [6] and in test [9] was “inactive” each time. For the same compound, the Potency entry in test [7] and in test [8] was “inactive” throughout.
On to `O=C(NCc1ccncc1)C12C[C@H]3C[C@@H](C1)CC(c1ccc(Cl)cc1)(C3)C2`, for which the Potency in test [1] is 23.5 µM (active); in [2], 16.6 µM (active); in [3], 4.69 µM (active); in [9], 29.6 µM (active); in [8], 14.8 µM (active); in test [10], 18.7 µM (active).
Take `CC[C@]1(O)C[C@@H]2CN(CCc3c([nH]c4ccccc34)[C@@](C(=O)OC)(c3cc4c(cc3OC)N(C=O)[C@@H]3C45CCN4CC=C[C@](CC)([C@H]45)[C@@H](OC(C)=O)[C@]3(O)C(=O)OC)C2)C1` (stereo partly specified): the Potency in test [1] is 20.9 µM (active); in test [2], 23.5 µM (active); in [5] it was 16.6 µM (active); in test [7], 23.5 µM (active).
With `O=C(O)C=Cc1ccc(O)c(O)c1`, the Potency was 29.6 µM (active) in [1], 14.8 µM (active) in test [2] and 16.6 µM (active) in [5]. The Potency entry in test [12], in test [6], in test [7] and in test [10] was “inactive” in each case.
